# Measured values reported in PubChem BioAssay AID686979 (National Center for Advancing Translational Sciences (NCATS), 2013).
# About 50,000 (12%) of roughly 420,000 compounds were called active. About 26% were inconclusive and are not listed. For the sample, actives were picked, then their nearest neighbours and some compounds at random. Unmarked numbers belong to inactive results. Calls follow the shape of the dose curve; as a rule, active = well fitted inhibition curve with a large enough effect; inconclusive = small, poorly fitted or top-dose-only effect; inactive = flat fitted curve, though single readings scatter.
# Test: qHTS for Inhibitors of human tyrosyl-DNA phosphodiesterase 1 (TDP1): qHTS in cells in presence of CPT; also: nearly all actives have a fitted effect of over 55% in size
# Conditions: chicken DT40 Tdp1-/-;hTDP1 cells + 20 nM CPT, ATP luminescence, 48 h; series mostly up to 46.2 µM; activity change, negative = growth inhibition: at the top concentration
# In short: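 Cell growth measured by CellTiter-Glo luminescence after a minimum 48 h, 37 C compound exposure with 20 nM CPT in Tdp1-knockout DT40 cells stably expressing hTDP1, seeded 400/well; qHTS titration format.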
# % is scaled to controls: 0 for no effect and ±100 for the full control effect; potency is read from the fitted curve at half-maximal effect.
Compound,"activity change, negative = growth inhibition [%]",Potency
Cc1cccc(C(=O)N2CCN(S(=O)(=O)N3CCCCC3)CC2)c1,-15.7,
OC(c1ccc(Cl)cc1)C(CN1CCOCC1)c1ccccc1 (stereo not given),-26.3,
ONC(=Nc1ccc(Cl)cc1)c1ccccc1Cl,-27.7,
CCN(CC)C(CNC(=O)CSc1nnnn1-c1cccc(F)c1)c1ccco1 (stereo not given),-20,
COc1cccc(-c2cc(NC(C)=O)c3ncc(-c4cccc(C(C)=O)c4)n3c2)c1,,23.1 µM (active)
CC(=O)Nc1ccc(NC(=S)NC(=O)/C=C/c2ccccc2)cc1,21.7,
Brc1ccc(CN2CC[C@H]3C=CCc4cccc(c43)C2)cc1,,14.1 µM (active)
COc1ccc(N(CC(=O)NCC2CCCO2)C(=O)CCC(=O)Nc2nccs2)c(OC)c1 (stereo not given),-4.44,
COc1ccccc1C(c1nnnn1CC1CCCO1)N1CCN(c2ccccc2)CC1 (stereo not given),-0.846,
CC1CC(=S)Nc2ccccc2N1Cc1ccccc1 (stereo not given),-2.65,
COc1cc(OC)c(C(=O)N2CCCC2)cc1OC,22.1,
Cn1c(SCC(=O)N/N=C/c2ccc(O)c(O)c2)nc2ccccc21,-81.7,
CCCC(=O)Nc1ccc2oc(-c3ccc(O)c(Br)c3)nc2c1,-15.1,
COC(=O)Cn1cnc2scc(-c3ccc(C)c(C)c3)c2c1=O,7.8,
Cc1cc(NC(=O)CSc2nnc(-c3ccco3)n2N)no1,8.93,
CC(=O)Nc1cc(C(=O)O)ccc1S(=O)(=O)c1ccc(Cl)cc1,-14.8,
COc1ccccc1N1CCN(CC(=O)NC(=O)NCc2ccco2)CC1,-0.174,
CCCC[C@H]1COCCS(=O)(=O)N1Cc1cccc(Cl)c1,0.0482,
COCCNC(=O)C1CCN(C(=O)C2CC(=O)N(c3ccc(C)cc3)C2)CC1 (stereo not given),10.4,
CCOc1ccc(CC(=O)NCCS(=O)(=O)N2CCN(c3ccccc3)CC2)cc1,-20.6,
COCCNC(=O)c1cc2c(Br)ccc(Br)c2nc1N,1.46,
O=c1o[nH]c(-c2ccccc2)c1N=Nc1c(F)cccc1Cl,-4.76,
O=C(NC1CCCC1)C(=O)c1c[nH]c2ccccc12,-2.79,
c1ccc(CSCCc2ccncc2)cc1,-26.6,
CC(=O)c1c(C)oc2ccc(NS(=O)(=O)c3ccccc3)cc12,-27,
O=C(CSc1nc2nccnc2c(=O)n1CCc1c[nH]c2ccccc12)Nc1ccccc1F,,10.3 µM (active)
O=C(NCc1ccccc1)[C@@H]1CSC2c3ccccc3C(=O)N21 (stereo not given in full),-16.3,
CCOC(=O)CSc1nc(N2CCOCC2)c2c(c1C#N)CC(C(C)C)OC2 (stereo not given),4.05,
Cc1cc(C)nc(Nc2n[nH]c(-c3ccccc3N)n2)n1,-6.41,
Clc1ccc(C[n+]2cc(-c3ccccc3)n3c2CCC3)cc1,,2.91 µM (active)
